# BoNT-A LC inh2: BoNT A light chain protease inhibition | multiplex microsphere protease substrate cleavage, flow cytometry | inhibition, % at 10 µM | 360,000 compounds, 0.17% hits | AID 588499; further: plate controls were buffer without enzyme for full effect and enzyme alone for no effect
# Bead autofluor: counter-screen for toxin protease inhibitors: compound fluorescence; compound autofluorescence counterscreen, microsphere flow cytometry; stronger effect = higher value; fluorescence intensity (test concentration not listed); 360,000 compounds, 3.1% hits; AID 624483; in the data active means fluorescence intensity above about 16000; inconclusive means no clear call, values can overlap the other calls
# 3CLpro inhibitor: SARS-CoV 3CLpro protease inhibition. P0C6X7. 290,000 compounds, 0.14% hits. inhibition, % at 6 µM. recombinant SARS-CoV 3CLpro, quenched FRET peptide cleavage; in the data active means inhibition above about 12%
# BJeLR lethal: kills HRASV12-expressing BJeLR cells. BJeLR (HRASV12) viability, CellTiter-Glo ATP luminescence, 48 h. inhibition, % (no concentration beside the values). 300,000 compounds, 0.17% hits; in the data active means inhibition above about 50%; inconclusive means no clear call, values can overlap the other calls
# BoNT-F LC inh: blocks Botulinum neurotoxin F light chain protease; Multiplex microsphere protease cleavage assay, flow cytometry; inhibition, % at 10 µM; 360,000 compounds, 0.22% hits; AID 588497; in the data active means inhibition above about 35%, passing the limit was not always enough; inconclusive means no clear call, values can overlap the other calls; further: plate controls were buffer without enzyme for full effect and enzyme alone for no effect
# Anthrax LF prot: anthrax lethal factor protease inhibition; P15917; multiplex microsphere protease cleavage assay, LF; inhibition, % at 10 µM; 360,000 compounds, 0.12% hits; further: plate controls were buffer without enzyme for full effect and enzyme alone for no effect
# Target sequence (P15917 whole entry, looked up): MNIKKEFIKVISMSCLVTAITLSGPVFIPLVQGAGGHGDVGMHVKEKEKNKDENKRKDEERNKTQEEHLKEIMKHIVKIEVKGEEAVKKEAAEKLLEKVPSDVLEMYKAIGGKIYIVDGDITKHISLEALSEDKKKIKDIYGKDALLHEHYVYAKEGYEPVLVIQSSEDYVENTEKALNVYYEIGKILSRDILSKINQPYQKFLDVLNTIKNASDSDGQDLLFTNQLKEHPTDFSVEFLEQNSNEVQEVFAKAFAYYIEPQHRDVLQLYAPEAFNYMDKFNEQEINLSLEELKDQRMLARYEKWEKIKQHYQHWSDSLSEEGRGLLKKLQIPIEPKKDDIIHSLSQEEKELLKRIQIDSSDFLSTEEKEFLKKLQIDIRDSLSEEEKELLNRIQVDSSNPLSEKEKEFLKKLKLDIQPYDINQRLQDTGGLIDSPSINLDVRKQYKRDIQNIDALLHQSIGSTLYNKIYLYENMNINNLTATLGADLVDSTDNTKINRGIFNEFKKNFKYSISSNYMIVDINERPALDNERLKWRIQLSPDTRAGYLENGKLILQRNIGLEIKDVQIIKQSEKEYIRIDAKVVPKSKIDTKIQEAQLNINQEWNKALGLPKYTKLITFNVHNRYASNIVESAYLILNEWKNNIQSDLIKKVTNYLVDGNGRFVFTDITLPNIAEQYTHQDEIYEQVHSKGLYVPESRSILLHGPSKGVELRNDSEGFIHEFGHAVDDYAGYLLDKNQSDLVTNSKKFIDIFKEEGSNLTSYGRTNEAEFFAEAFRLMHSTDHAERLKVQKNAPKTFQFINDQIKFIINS
# * = called active by the depositor; ? = inconclusive; . = not tested or not shown. Rows were chosen to be rich in hits. Some 3.6% of all compounds tested hit in one or more screens of this group. Unless noted, no stated cut-off is given here; in the data, active means inhibition above about 30%; inconclusive means no clear call, values can overlap the other calls; inactive means below that.
SMILES,BoNT-A LC inh2,Bead autofluor,3CLpro inhibitor,BJeLR lethal,BoNT-F LC inh,Anthrax LF prot
Cc1cc(O)c(C(C)C)cc1NC1=NS(=O)(=O)c2ccccc21,-1.0,16315*,0.6,-9.4,-2.8,-2.4
CCCc1nc2scc(-c3ccccc3)c2c(=O)n1N,-1.8,23965*,-0.7,.,0.4,-0.9
CC1=NN(C(=O)c2c(Br)c(C)nn2C)C(O)(C(F)(F)F)C1 (stereo unspecified),-1.6,7658,-3.0,20.1,-2.9,-2.3
CCN(Cc1ccccc1)C(=O)CN1C(=O)COc2ccc(S(=O)(=O)NC3CCCC3)cc21,-1.7,5767,-1.6,6.6,-9.1,-1.5
O=C(COC(=O)c1ccc(Cl)c(S(=O)(=O)N2CCOCC2)c1)NCc1ccco1,0.8,?,.,1.1,1.0,4.4
COc1cc(C(F)(F)F)nc(-c2ccccn2)n1,-1.9,4218,2.4,-3.7,-2.2,4.8
FCCCOc1ccc(CN2CCN(c3ccccc3F)CC2)cc1,-1.0,4301,-1.9,2.6,-2.2,-5.0
O=C(Sc1cccc2cccnc12)c1ccc(F)cc1,.,.,0.4,.,.,.
Cc1ccc2[nH]c(=O)c(-c3nc4ccccn4c3NCc3ccco3)cc2c1,0.1,16211*,-2.0,3.7,-3.8,-0.9
Cc1csc(=O)n1CC(=O)OCC(=O)Nc1ccc(C(N)=O)cc1,-5.6,?,.,.,-18.8,-4.9
O=C(NCCCn1ccnc1)Nc1ccc(Cl)cc1,?,24742*,-1.2,3.1,-5.3,-2.3
CN(C)C(=O)N1CCN(C(=O)c2ccco2)CC1,-0.3,5997,0.8,-6.6,5.1,-2.1
CCCCNc1nc(N(C)c2ccccc2)nc(-n2ccnc2)n1,-0.8,23497*,5.0,-9.5,-2.6,-4.3
CC1CCCCN1C/C=C/c1ccccc1[N+](=O)[O-] (stereo unspecified),-2.8,23342*,6.8,-1.0,-1.4,-0.2
CCOCCCNC(=O)c1ccc2c(=O)n(CCCOCC)c(=S)[nH]c2c1,-2.1,4089,0.4,-4.3,-1.9,-1.9
C=CCn1c(SCC(N)=O)nnc1-c1ccccc1O,0.9,3142,4.9,-3.0,17.7,3.5
CCc1c(C)n2nc(C)cc2[nH]c1=O,1.5,22318*,-6.2,2.8,1.4,-2.6
COc1ccc(CCNC(=O)COc2cc(=O)n(C)c3ccccc23)cc1OC,-0.4,2266,-0.9,-2.0,-3.1,-1.9
O=C(Nc1ccccc1)C1CCN(S(=O)(=O)c2cccs2)CC1,1.7,8563,.,.,-1.7,4.7
Cc1c(C(=O)NC2CC(=O)N(c3ccc4c(c3)OCCO4)C2)cccc1[N+](=O)[O-] (stereo unspecified),.,.,.,-2.8,.,.
O=C(O)C1Nc2ccc(Br)cc2C2C=CCC12 (stereo unspecified),.,.,1.1,-8.9,.,.
CC(C)/C=C/CN1CCCC(N2CCN(c3cccc(Cl)c3)CC2)C1 (stereo unspecified),?,4229,1.5,0.6,?,-7.7
C=C(C)C1CC=C(C)C(=NNC(=O)c2ccncc2)C1 (stereo unspecified),-0.8,4028,.,.,-3.5,2.6
O=S(=O)(c1ccc(Cl)c(C(F)(F)F)c1)N1CCN(c2ccccn2)CC1,0.9,3983,-1.8,-1.0,3.7,-2.8
Cc1c(C(=O)Nc2ccccc2F)sc2ncn(CC(=O)N3CCCCC3)c(=O)c12,-0.5,5898,-8.1,-0.9,-1.3,-2.0
SMILES,BoNT-A LC inh2,Bead autofluor,3CLpro inhibitor,BJeLR lethal,BoNT-F LC inh,Anthrax LF prot
CCN1CCN(CC(=O)N2c3ccccc3CC2C)CC1 (stereo unspecified),-2.6,24267*,2.3,7.1,-3.7,-0.3
CCOC(=O)C1=C(CC)OC(N)=C(C#N)C1c1ccc(OC)cc1OC (stereo unspecified),?,19947*,1.1,-3.2,6.9,1.1
O=C1CC(N2CCN(c3ccc(Cl)c(Cl)c3)CC2)C(=O)N1 (stereo unspecified),-0.8,21082*,2.0,1.9,-1.9,-3.1
S=c1[nH]nc(C2CCCCC2)n1/N=C/c1cccs1,?,23451*,0.1,-4.2,-4.3,0.3
COC(=O)C1C(=O)C2=C(CC1C)NC(C)=C(C(=O)OC(C)C)C2c1ccc(OC)c(O)c1 (stereo unspecified),1.2,22658*,3.0,-4.5,3.3,2.3
CCN(CC(=O)Nc1ccccc1C(F)(F)F)C(=O)/C=C/c1ccc(Cl)c([N+](=O)[O-])c1,-3.1,6903,.,3.4,0.4,-3.3
CC(Oc1ccc(Cl)cc1Cl)c1nc(-c2ccc(NC(=O)c3cccnc3)cc2)no1 (stereo unspecified),0.8,2580,-1.6,72.3*,15.0,2.9
Cc1nc(N)[nH]c(=O)c1CCC(=O)OCC(C)C,-1.5,23221*,-1.2,-8.3,-2.6,-2.5
CCc1c(C)sc(NC(=O)CSc2nc3c(c(C(F)(F)F)n2)CCc2ccccc2-3)c1C#N,-3.7,21133*,-1.0,-3.5,-3.2,-0.8
O=C(NC1CCCc2ccccc21)c1c(F)cccc1Cl (stereo unspecified),0.2,3526,5.4,9.4,1.9,-4.1
N#C/C(=C/C=C/c1ccccc1)C(=O)Nc1ccccc1,?,18225*,-5.2,2.6,-9.6,-1.1
Cc1ccc(-c2ocnc2C(=O)N2CCOCC2)cc1,-4.1,3033,6.6,3.9,1.8,-2.5
CCOc1ccc(NC(=S)N2CCC(NC(=O)c3ccco3)CC2)cc1,-0.3,3763,1.9,4.3,8.4,-2.1
COc1cccc(-n2nc(C(=O)N3CC(C)CC(C)C3)c3ccccc3c2=O)c1 (stereo unspecified),6.5,20358*,5.8,.,8.4,-7.9
CCOc1cc(N2CCOCC2)c(OCC)cc1NC(=O)COc1ncnc2ccccc12,-1.2,19880*,-4.5,-4.6,-3.9,-5.6
CCC(CC)NC(=O)C1CCN(S(=O)(=O)c2cccs2)CC1,-0.6,23956*,-4.6,3.3,-0.5,-3.6
CC1(C)Cc2c(c(N3CCOCC3)nc3sc4c(NCc5ccccc5)nnnc4c23)CS1,-0.7,23609*,-4.0,-4.0,-0.3,-1.6
N#C/C(=C/c1ccc(N2CCCCC2)o1)C(=O)Nc1ccc2ccccc2c1,26.0,60126*,1.8,16.3,64.7*,38.6*
CCc1c(C)c2cc(Cl)c(O)c(CN(C)C)c2oc1=O,?,17210*,-8.8,19.1,-6.7,0.7
CCN(CC)C(=O)CSc1nnc(-c2ccco2)n1N,8.4,17289*,2.2,3.7,8.8,-10.5
C=CCN1CC(c2nc3ccccc3n2CCOc2ccccc2)CC1=O (stereo unspecified),-1.8,22558*,-1.8,1.0,-3.5,0.1
CCOC(=O)C1CCCN(C(=O)c2ccc(OCC)cc2)C1 (stereo unspecified),-0.9,24552*,-1.9,-4.4,-2.4,1.1
